# Target: LCN1
# Assay: pooled miR-30 sensor sort-seq; sequence = guide strand
# Settings: shRNA
# Also: reference of the scale not given here.
row,Sequence,sensor-assay potency score (higher = more potent)
1,TTCCAGGGTCGTGAGGGTCATG,-1.33
2,TGTTCTTGGGGTCTCTGCCCAC,-1.02
3,TGGTCCTTCACGTGCGACCTGA,-1.44
4,TGACACATCCTGAATCTCCTCG,1.02
5,ATGCTCTCCGTGCTGAGTCCGC,-1.5
6,ATTCATCTCAGGGAACTCCCTG,-0.0672
7,TTCATCTCAGGGAACTCCCTGT,0.622

# Target: LECT2
# Assay: as above
# Settings: shRNA
row,Sequence,sensor-assay potency score (higher = more potent)
1,TTGTATGCCAGGATAAACTTTC,-0.895
2,TCTCATTGGAAGACTTGCCAGC,-0.403
3,ATTGATAGCATTCTTGTTTTGA,-0.317
4,ATTATTGATAGCATTCTTGTTT,-0.52
5,TATGCCAGGATAAACTTTCTGC,-0.251
6,TTTGAGCAGAGTACTGTCCACA,-0.808
7,ATGTAGAACATTTTGACACAAA,-1.54
8,TAATGTAGAACATTTTGACACA,-0.673
9,TTATTGATAGCATTCTTGTTTT,-1.1
10,TTGACACAAAAACCTCTTCCAG,-1.04
11,TTCCAGATATTCGAACACCATT,-1.45
12,TATTCGAACACCATTATTGATA,-1.28

# Target: LEFTY1
# Assay: as above
# Settings: shRNA
row,Sequence,sensor-assay potency score (higher = more potent)
1,TCCAACGCCAGGAACCTGCCGG,-1.04
2,TTAGGTGAGGTAACTTGTCAGA,-0.87
3,TAGTCCCCAAGGTCCAGGGTGT,-1.02
4,TTTGAGCTGCAGCTGCCGCAGC,-0.825
5,TAAACAATGACACATTGGGCTT,-1
6,TCTTTGAGCTGCAGCTGCCGCA,-1.36
7,TGACCAGCTCCTCCATGTCGGC,-1.7
8,TTCTCGGCCCACTTCATCCCCT,-1.23
9,TTACAAAGTCTTTATTATCTGG,-0.428
10,TATCTCCACATGTAAGTGCTTA,-0.789
11,TCCATAGTCCCCAAGGTCCAGG,-1.98
12,TCATAAGCCAGGAAGCCCGGGG,-0.504

# Target: LEKR1
# Assay: as above
# Settings: shRNA
row,Sequence,sensor-assay potency score (higher = more potent)
1,TTGCTTTTCTTTCACAGTCAGC,-1.35
2,TTAGATCTCTTGTAGCGCCTGT,0.858
3,TTTAAGAGTGGTCACTTCCTGC,-0.157
4,TTCTCTACGCACTGTCTCCTGA,-0.0391
5,TTGCAATTTTGTTTCTTCCTTA,0.537
6,TACTCTTTTCAGTTCATCCGAC,0.07
7,TATACTTTTGGATTACATCTTG,-0.0779
8,TTAGATTCTTCAGTGTACCGAG,0.595
9,TTGCTCTTCAAATTCAACCAAG,-1.09
